From PubChem BioAssay AID1346428 (National Center for Advancing Translational Sciences (NCATS), 2018)
Among all 48,000 compounds or so, about 1,200 (2.5%) were called active. About 2% were inconclusive and are not listed.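 How the source made its calls: active means activation of at least 60% and not above a set upper limit (about 1 call in 100 departs from these limits); inconclusive means activation of 40% to 60%, or above that upper limit; inactive means activation under 40%.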 The list comes from a sample in which actives are over-represented; it also holds similar structures and randomly drawn compounds.

Target: Probable G-protein coupled receptor 32 (Homo sapiens) (UniProt O75388)
Sequence (O75388 whole entry, looked up): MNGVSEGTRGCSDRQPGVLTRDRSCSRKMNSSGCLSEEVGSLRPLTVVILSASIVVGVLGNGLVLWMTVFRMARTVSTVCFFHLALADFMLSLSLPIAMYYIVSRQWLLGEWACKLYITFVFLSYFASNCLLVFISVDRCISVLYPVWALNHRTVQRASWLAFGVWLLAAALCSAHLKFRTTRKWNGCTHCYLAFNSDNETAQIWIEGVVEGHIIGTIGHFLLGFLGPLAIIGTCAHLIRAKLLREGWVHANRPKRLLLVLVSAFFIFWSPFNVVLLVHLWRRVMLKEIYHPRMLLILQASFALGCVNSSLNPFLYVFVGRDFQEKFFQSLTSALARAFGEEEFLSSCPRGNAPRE
Experiment: qHTS for Agonists of Human Resolvin D1 Receptor DRV1
Conditions: CHO-K1 GPR32 beta-arrestin PathHunter luminescence, 90 min; at 76.9 µM; active compounds read high; zero percent set by DMSO-only wells
Text: Endogenous resolution of inflammation is known to be transduced through various GPCRs and their natural mediators of lipid nature. Resolvin D1 (RvD1) is one of the active players in resolution of acute inflammation through regulation of anti-inflammatory pathways; it is known to enhance phagocytosis of human macrophages, limits neutrophils infiltration, etc. […] The search for GPR32-activating small molecules with anti-inflammatory effects similar to its natural omega-3 derivative ligand in order to use them as research tools for further studies of inflammation and its resolution was the goal of this screening project. For primary screening assay, we used CHO-K1 GPR32 beta-arrestin cell line (DiscoveRx, #93-0321C2A) and the PathHunter(R) beta-Arrestin Assay (DiscoveRx) which measures recruitment of beta-arrestin to the GPR32 and generates chemiluminescent signal. These engineered cells stably transfected with GPR32 co-express GPR32-fused small 42-amino acid fragment of beta-Gal called ProLinktrade mark, and […] -tagged beta-Arrestin fusion protein. When GPR32 is activated by a ligand, it stimulates binding of beta -Arrestin to ProLink-tagged GPR32, and two parts of beta-Gal complement forming a functional enzyme. Upon substrate (PathHunter(R) Detection reagent) addition, beta-Gal hydrolyzes it and generates a chemiluminescent signal.
The cells were thawed and plated in thawing media containing F-12 HAM (Invitrogen, #11765-054), 10% FBS (Invitrogen, #10082), 1x Glutamine, and 1x Pen/Strep onto the 175-mm flask for 24 hours. Then, thawing media was replaced with Growth media which contains 800microg/mL Geneticin (Invitrogen, #10131) and 300microg/mL Hygromycin B (Invitrogen, #10687) in addition to described above. For the assay, the cells were harvested at ~80% confluent stage with Cell Dissociation buffer (Gibco, #13151), and seeded at 2,500 cells/ 3microL/well in assay media (PathHunter(R) Cell Plating Reagent, DiscoverX, #93-0563R1B) using MultiDrop Combi dispenser (Thermo Scientific, Logan, UT) onto white solid bottom tissue culture-treated 1536-well plates (Greiner # 789173-F) and allowed to attach overnight at 37 degrees C, 95% humidity, 5% CO2, . Next, 23nL/well of compound solutions in DMSO were added with a Pin Tool (Kalypsis, San Diego, CA) to the assay plates. As the basal control (EC0), 23 nL/well of DMSO was used on each plate. The cells were incubated in the presence of compounds or DMSO for 90 minutes at 37 degrees C, 5% CO2. Subsequently, 1.5microL/well of PathHunter(R) Detection Reagent prepared per the manufacturer's instructions was added to the assay plates with BioRAPTR FRDtrade mark dispenser (Beckman Coulter, San Francisco, CA) and incubated for 1 hour at ambient temperature prior to the measurement of the luminescent signal on ViewLux(R) uHTS Microplate Imager (Perkin Elmer, Waltham, MA).

activation, active:
COc1cccc(C(=O)Nc2nnc(S(=O)(=O)N3CCOCC3)s2)c1 69.6%
O=C(NCCc1ccccc1)c1ccc2c(c1)N(Cc1ccccc1)C(=O)c1ccccc1S2(=O)=O 92.4%
CCCS(=O)(=O)c1ncc(Cl)c(C(=O)Nc2scc(-c3ccccc3)c2C(=O)OCC)n1 97.2%
CCn1cc(C(=O)NCc2ccc(C)cc2)c(=O)c2cc(S(=O)(=O)N3CCc4ccccc4C3)ccc21 70.1%
COc1cccc(N=C2SC(C(=O)Nc3cccc(Cl)c3)CC(=O)N2C)c1 (stereo not given) 68.2%
COc1ccc(CCC(=O)NCCc2csc(-c3ccc(Cl)cc3)n2)cc1 65.3%
Cc1cccc(OCCCC(=O)Nc2sc3c(c2C(N)=O)CCC(C)C3)c1 (stereo not given) 70.3%
CC(C)C(=O)Nc1nc2c(s1)CC(C(C)(C)C)CC2 (stereo not given) 63.2%
O=C1N(Cc2ccccc2)c2ccc(Cl)cc2C1(O)c1c[nH]c2ccccc12 (stereo not given) 116%
COc1cccc(NC(=O)CSc2cc(=O)n(C)c3ccc(Cl)cc23)c1 66.2%
Cc1nn(Cc2ccc(F)cc2)c(C)c1NC(=O)c1cc(CC(C)C)on1 86.4%
COc1cccc(-c2cc(C(=O)Nc3ccc(C)cc3)[nH]n2)c1 64.6%
CC(C)c1ccc(S(=O)(=O)Nc2ccc(O)c(Sc3nc4ccccc4s3)c2)cc1 70.6%
Cc1cccc(NC(=O)CSc2ncc(-c3ccccc3)[nH]2)c1C 93%
Cc1[nH]c2ccccc2c1C(c1ccccc1)c1cccs1 (stereo not given) 73.6%
CN(CC(=O)Nc1cccc(C(F)(F)F)c1)S(=O)(=O)c1cccs1 67.5%
Cc1oc2ccc(O)c(CN3CCCCC3)c2c1C(=O)Nc1cccc(C(F)(F)F)c1 106%

activation, inactive:
O=C(Nc1cccc(-c2nc3ccccc3o2)c1)c1cccc(Br)c1 -18.9%
Cc1ccc(O)c(NC(=O)CCS(=O)(=O)c2nc(-c3ccc4c(c3)OCO4)cc(C(F)(F)F)n2)c1 -25.7%
O=C(CCS(=O)(=O)c1cc(Br)cc2c1N(C(=O)C1CC1)CC2)Nc1ccc(C(F)(F)F)cc1 -8.56%
COc1ccccc1CNc1nccn(-c2ccc(F)cc2)c1=O 30.2%
Cc1c(C)n(Cc2ccc(Cl)cc2)c2ccc(C(=O)N3CCN(c4ccccc4F)CC3)cc12 -26.9%
CCOc1ccc(N(CC)C(=O)c2cc3c(=O)oc4ccccc4c3s2)cc1 21.3%
COc1ccc(-c2c(C)c3ccc(O)c(CN4CCCC4)c3oc2=O)cc1OC -5.21%
CCOc1ccc(NC(=O)c2c(NC(=O)Cc3ccccc3)sc3c2CCC(C)C3)cc1 (stereo not given) -11.2%
O=c1c2ccccc2n(Cc2cccc(Cl)c2)c(=O)n1Cc1ccccc1 -10.4%
COc1cc(OC)cc(C(=O)Nc2ccc3nc(Nc4cccc(C(F)(F)F)c4)cc(C)c3c2)c1 -9.34%
Cc1cc(N2CCN(c3cccc(C(F)(F)F)c3)CC2)n2nc(-c3ccccc3)nc2n1 -14.2%
Cc1cc(C)cc(OCC(=O)Nc2nc(-c3ccc(F)cc3)ns2)c1 4.54%
CCOc1ccc(-c2n[nH]c3c2C(c2ccccc2OC)N(c2ccc(Br)cc2)C3=O)cc1 (stereo not given) -5.97%
COc1ccc(CNC(=O)Cc2coc3ccc(C(C)C)cc23)cc1 -15.8%
CCC(=O)N1CCc2cc(S(=O)(=O)NC(Cc3ccccc3)C(=O)NCc3ccc(C)cc3)ccc21 (stereo not given) -14.4%
COc1ccc(Cl)cc1NC(=O)NCC1CCN(Cc2ccccc2F)CC1 -10.4%
CCOc1ccc(CCNC(=O)c2csc3c2CCCCC3)cc1 3.74%
COc1cccc(CNc2nccn(-c3ccc(OC)c(OC)c3)c2=O)c1 -0.901%
COc1ccc(NC(=O)CCCN2C(=O)CCn3nc(-c4cn(C)c5ccccc45)cc32)cc1OC 17.2%
O=C(Nc1cc(C(F)(F)F)ccc1Cl)c1cc2nc(-c3ccc4c(c3)OCO4)cc(C(F)(F)F)n2n1 -10.2%
Cc1cc2nc(-c3ccc(NC(=O)c4cc5ccccc5o4)cc3)oc2cc1C -3.47%
CCn1cc(C(=O)OCC(=O)Nc2cc(C)cc(C)c2)c(=O)c2ccc(C)nc21 20.2%
Cc1ccc(C)c(N2CCN(C(=O)Cc3c(C(=O)O)c(C)cn3C)CC2)c1 -4.29%
Cc1ccc(NC(=O)C(Cc2ccccc2)NS(=O)(=O)c2ccc3c(c2)oc(=O)n3C)cc1C (stereo not given) 4.78%
CCCC12CN3CC(C)(CN(C1)C3c1ccccc1Cl)C2=O (stereo not given) -8.25%
COC(=O)c1cc(S(=O)(=O)N2CCN(c3cc(Cl)ccc3C)CC2)c[nH]1 13.7%
COc1ccc(CC(=O)Nc2ccc(-c3nc4ccccc4s3)c(C)c2)cc1 27.8%
CCc1ccccc1NC(=O)N1CCC2(CC1)Oc1ccccc1C(=O)N2Cc1ccccc1F -16.7%
O=C(c1cnn(-c2ccc(F)cc2)c1-n1cccc1)N1CCN(c2ccc(F)cc2)CC1 19%
Cc1ccc(C)c(S(=O)(=O)n2nc(C)c(S(=O)(=O)N3CCC(C)CC3)c2C)c1 -11.2%
Cc1ccc(-n2c(=O)c3cccnc3n2CC(=O)Nc2ccccc2C(F)(F)F)cc1C -16.8%
CCOC(=O)c1ccc(CN(Cc2ccccc2)S(=O)(=O)c2ccc(Cl)cc2)cc1 -16.7%
COc1ccccc1-c1cc2nc(C)c(CCC(=O)O)c(C)n2n1 -0.841%
Cc1oc2ccc(O)c(CN3CCOCC3)c2c1C(=O)Nc1cccc(Cl)c1C 18.4%
Cc1ccc(NC(=O)Cn2c(=O)n(-c3ccccc3)c(=O)c3c4c(sc32)CCCC4)cc1 -1.44%
COc1ccc2cc(-c3nc(Cl)c4c5c(sc4n3)CC(C)CC5)c(=O)oc2c1 (stereo not given) -14.3%
CCOC(=O)C(Cc1ccccc1)NC(=O)CCc1c(C)nc2c(c(C)nn2-c2ccc(C)c(C)c2)c1C (stereo not given) -3.74%
Cc1ccccc1OCC(=O)Nc1nnc(S(=O)(=O)N2CCCC2)s1 5.36%
CCN(CCCNC(=O)CSc1cc(=O)n(C)c2cc(Cl)ccc12)c1cccc(C)c1 3.23%
Cc1ccc(C(=O)Nc2ccc(OCc3cc(=O)n4c(C)csc4n3)cc2)cc1 3.91%
O=C(NCCc1csc(-c2ccc(C(F)(F)F)cc2)n1)C(=O)Nc1ccc(F)c(Cl)c1 -7.23%
Cc1cccc(NC(=O)Cn2nc(-c3ccc(Cl)cc3)c3ccccc3c2=O)c1 -2.07%
Cc1nnc(SCc2cc(=O)c3cc(F)ccc3[nH]2)n1C -15.5%
COc1ccc(C(=O)Nc2ccc(-n3nncc3-c3ccccc3)cc2)cc1OC -15.2%
Cc1ccccc1C(=O)Nc1nnc(S(=O)(=O)N(C)c2ccc(Cl)cc2)s1 8.7%
Cc1ccc(Cl)cc1N(C)C(=O)C1CCCN(c2ncnc3onc(-c4ccc(F)cc4)c23)C1 (stereo not given) -22%
COc1ccc(CCC(=O)NCc2ccc3c(c2)CCN3C(=O)c2ccc(F)cc2)cc1 -17.6%
Cc1ccsc1CN(C(=O)c1oc2ccc(Br)cc2c1C)C1CCS(=O)(=O)C1 (stereo not given) -26.5%
CCc1ccccc1NC(=O)N1CCN(C(=O)c2nsc3ccccc23)CC1 -15.9%
CCN(CCCNC(=O)Cn1ncc2c3ccccc3n(C)c2c1=O)Cc1ccccc1 -3.31%
CCCCC12CN3CC(C)(CN(C1)C3c1ccc(O)c(OC)c1)C2=O (stereo not given) -20.2%
O=C(CSc1ncc(CO)n1Cc1ccc(F)cc1)NCc1ccco1 7.63%
COc1cc(CNCCSc2nnnn2C)ccc1OCc1c(F)cccc1Cl 14.1%
CCOC(=O)c1c(NC(=O)COc2cc(C)ccc2C(C)C)sc(C)c1C -11%
COc1ccc(-c2cc(C(=O)NCc3cc(OC)c(OC)c(OC)c3)[nH]n2)cc1 -1.24%
CCCCn1cc(S(=O)(=O)c2ccc(OCC)cc2)c(=O)c2cc(OC)c(OC)cc21 -26%
CC(=O)c1ccc(N2CCN(C3C(=O)c4ccccc4N3C(C)=O)CC2)cc1 (stereo not given) -28.3%
CCOc1ccccc1NC(=O)Cn1c(=O)n(Cc2ccccc2)c(=O)c2c(C)c(C(=O)N(C)C)sc21 -24.5%
O=C(NCCc1ccccc1)c1ccc2c(c1)N(Cc1ccc(F)cc1)C(=O)c1ccccc1S2(=O)=O -31.8%
Cc1ccc(C(=O)Nc2ccccc2F)cc1S(=O)(=O)N1CCOCC1 2.32%
C=Cc1ccc(Cn2c(C(=O)OC)cc3sc(C)cc32)cc1 -21.6%
CCC(=O)N1CCc2cc(Br)cc(S(=O)(=O)CCC(=O)N3CCN(c4ccc(F)cc4)CC3)c21 1.23%
CCC(=O)N1CCc2cc(S(=O)(=O)NC(C(=O)NCCc3ccc(C)cc3)C(C)C)ccc21 (stereo not given) -8.05%
CCn1cc(C(=O)N2CCN(c3cc(Cl)ccc3C)CC2)c(=O)c2cc(S(=O)(=O)N3CCCC3)ccc21 -4.63%
COc1cccc(Cn2c(SCc3ccc(C(=O)N4CCCCC4)cc3)nc3ccncc32)c1 30.7%
O=C(Nc1ccccc1Br)c1cc(CN2CCCC2)on1 -9.24%
COc1cc(OC)cc(C(=O)Nc2c(C(=O)Nc3ccc(F)cc3)oc3ccccc23)c1 1.9%
COC(=O)c1ccc(Cn2c(SCC(=O)N(C)c3ccccc3)nc3ccccc32)cc1 -14.8%
